In PubChem BioAssay (NCATS):
Results filed as inconclusive are left out. The source made the active and inactive calls. Unless noted, the rule behind the calls is not given here.

Assays:
[1] = qHTS profiling of the MIPE4 collection as inhibitors of Plasmodium falciparum (DD2) proliferation (AID 743345); settings: P. falciparum Dd2 in erythrocytes, SYBR Green DNA, 72 h; at 28.5 µM (top of the series) unless noted
In short: (§1)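 Erythrocytes infected with P. falciparum (0.3% parasitemia, 2.5% hematocrit) incubated with compounds 72 h at 37 C, 5% CO2. Lysis with saponin/Triton buffer containing SYBR Green I, overnight at room temperature in the dark; DNA fluorescence (485/535 nm) normalised to 0.29 uM artemisinin and DMSO.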

[2] = High-throughput drug toxicity screening in the BPDCN cell line Gen2.2 (AID 1224824); settings: Gen2.2 BPDCN cells; at 45.8 µM (top of the series) unless noted;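 note: cells exposed to compounds for 48 h before reading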
In short: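 Gen2.2 cells, 500 per well in phenol red-free RPMI with 10% FBS, exposed to compounds 48 h at 37 C, 5% CO2; viability by CellTiter-Glo luminescence. Percent activity scaled to DMSO (100%) and 9.2 uM bortezomib final (0%).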

[3] = High-throughput drug toxicity screening in the BPDCN cell line Cal-1 (AID 1224825); settings: Cal-1 BPDCN cell viability, qHTS; at 45.8 µM (top of the series) unless noted
In short: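 Exponentially growing Cal-1 cells, 500 per well in phenol red-free RPMI with 10% FBS, were exposed to compounds for 48 h at 37 °C, 5% CO2. Viability was read by CellTiter-Glo luminescence and normalised to DMSO (100%) and 9.2 uM bortezomib (0%).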

[4] = qHTS assay for measurement of the activity of small molecule inhibitors on Zika virus induced Caspase-3 activity in human iPSC derived neural progenitor cells (hNPCs) (AID 1224857; active = well fitted curve in the direction sought with a large enough effect; an effect the other way counts as inactive or inconclusive; note: nearly all actives have a fitted effect of over 65% in size; note: potency is the fitted concentration of half-maximal effect)
In short: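 Values are percent inhibition of virus-induced caspase-3/7 signal, scaled between uninfected cells and ZIKV-infected cells. Infection used 2 FFU/cell for 6 h after 1 h compound exposure.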

[5] = qHTS assay for measurement of the activity of small molecule inhibitors on Zika virus induced Caspase-3 activity in human astrocytoma cells (AID 1224859; active = well fitted curve in the direction sought with a large enough effect; an effect the other way counts as inactive or inconclusive;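 note: plate controls were ZIKV-infected untreated cells for no effect and uninfected cells for full effect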)
In short: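 Compound added 1 h pre-infection; ZIKV 2 FFU/cell on SNB-19 cells, 6 h, 37 C/5% CO2. Caspase-Glo 3/7 luminescence; values as % inhibition of ZIKV-induced caspase activity.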

[6] = qHTS Screen of the MIPE 4.0 Collection Against Ewings Sarcoma (TC71) (AID 1259253; active = well fitted curve in the direction sought with a large enough effect; an effect the other way counts as inactive or inconclusive; note: nearly all actives have a fitted effect of over 40% in size; note: potency is the fitted concentration of half-maximal effect)
In short: (§2)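 Compound titrations go onto adherent log-phase cells 4 h after seeding, incubate 48 h at 37C, then CellTiter-Glo luminescence reports viability relative to DMSO and cell-free controls.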

[7] = qHTS Screen of the MIPE 4.0 Collection Against Ewings Sarcoma (EW8) (AID 1259255; active = well fitted curve in the direction sought with a large enough effect; an effect the other way counts as inactive or inconclusive; note: nearly all actives have a fitted effect of over 35% in size; note: potency is the fitted concentration of half-maximal effect;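 for viability: 100% = DMSO-treated cells and 0% = medium-only wells without cells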)
In short: as §2

[8] = Identifying Small Molecule Inhibitors of Pancreatic Cancer Stem Cells (A278, Adherent) (AID 1259361; active = well fitted curve in the direction sought with a large enough effect; an effect the other way counts as inactive or inconclusive; note: nearly all actives have a fitted effect of over 35% in size;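 for viability (% of control): 100% = DMSO-treated cells and 0% = cell-free media-only wells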)
In short: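 Viability is scored by CellTiter-Glo luminescence 48 h after dosing, expressed as percent activity against vehicle and no-cell references. Spheroid formats rely on cells cultured 14 days in stem cell media beforehand.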

[9] = Identifying Small Molecule Inhibitors of Pancreatic Cancer Stem Cells (Panc1, Adherent) (AID 1259362; active = well fitted curve in the direction sought with a large enough effect; an effect the other way counts as inactive or inconclusive;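 note: compound exposure lasted 48 h before the viability read; plate controls were DMSO-treated cells for no effect and cell-free media wells for full effect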); settings: Potency: viability
In short: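 Luminescent ATP readout (CellTiter-Glo) quantifies surviving cells after a 48 h drug incubation. Normalization uses DMSO wells as no inhibition and media-only wells as full inhibition; bortezomib served as positive control.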

[10] = qHTS profiling of the MIPE4 collection as inhibitors of Plasmodium falciparum (3D7) proliferation (AID 743344);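 note: scaled between DMSO vehicle wells and 0.29 µM artemisinin as full inhibition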; settings: P. falciparum 3D7 in erythrocytes, SYBR Green DNA fluorescence, 72 h; at 28.5 µM (top of the series) unless noted
In short: as §1

[11] = qHTS profiling of the MIPE4 collection as inhibitors of Plasmodium falciparum (DD2) proliferation (Rep 2) (AID 743346); settings: P. falciparum Dd2 in erythrocytes, SYBR Green DNA, 72 h; at 28.5 µM (top of the series) unless noted
In short: as §1

[12] = qHTS profiling of the MIPE4 collection as inhibitors of Plasmodium falciparum (HB3) proliferation (AID 743347);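 note: plate controls were DMSO vehicle wells for no effect and artemisinin wells for full effect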; settings: P. falciparum HB3 in erythrocytes, SYBR Green DNA, 72 h; at 28.5 µM (top of the series) unless noted
In short: as §1

[13] = qHTS Screen of the MIPE 4.0 Collection Against Ewings Sarcoma (TC32) (AID 1259256; active = well fitted curve in the direction sought with a large enough effect; an effect the other way counts as inactive or inconclusive; note: nearly all actives have a fitted effect of over 45% in size; note: potency is the fitted concentration of half-maximal effect)
In short: as §2

[14] = qHTS profiling for inhibitors of Plasmodium falciparum (DD2) proliferation (AID 743323); settings: lower = more inhibition; at 28.7 µM (top of the series) unless noted
In short: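 Parasite proliferation measured via DNA-dye fluorescence, as uninfected erythrocytes lack DNA. Cultures at 0.3% parasitemia and 2.5% hematocrit incubated 72 h with compound; signal scaled between vehicle and 0.29 uM artemisinin wells.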

[15] = qHTS profiling for inhibitors of Plasmodium falciparum (HB3) proliferation (AID 743324; active = well fitted curve in the direction sought with a large enough effect; an effect the other way counts as inactive or inconclusive;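 note: 100% = DMSO vehicle wells and 0% = artemisinin-treated control wells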); settings: Plasmodium falciparum HB3 blood-stage proliferation; at 28.7 µM (top of the series) unless noted
In short: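 P. falciparum HB3 grown in erythrocytes (0.3% parasitemia, 2.5% hematocrit final) with compound for 72 h at 37 C, 5% CO2. Parasite DNA detected by SYBR Green after saponin/triton lysis overnight; normalized to 0.29 uM artemisinin and DMSO.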

[16] = qHTS assay to identify small molecule inhibitors of chordoma cells - UCH-1 (AID 1259355; active = well fitted curve in the direction sought with a large enough effect; an effect the other way counts as inactive or inconclusive; note: % is set by controls: 0 for no effect and ±100 for the full control effect; nearly all actives have a fitted effect of over 55% in size)
In short: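 Luminescent ATP read-out (CellTiter-Glo, 30min at room temperature) measured viability of UCH-1 cells exposed for 48hr to test drugs at 15 concentrations, co-dosed with a five-agent combination of auranofin, camptothecin, doxorubicin, rubitecan and topotecan.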

[17] = qHTS assay to identify small molecule inhibitors of chordoma cells - UCH-2 (AID 1259356; active = well fitted curve in the direction sought with a large enough effect; an effect the other way counts as inactive or inconclusive; note: % is set by controls: 0 for no effect and ±100 for the full control effect)
[18] = qHTS Screen of the MIPE 4.0 Collection Against Ewings Sarcoma (RDES) (AID 1259252; active = well fitted curve in the direction sought with a large enough effect; an effect the other way counts as inactive or inconclusive; note: potency is the fitted concentration of half-maximal effect; nearly all actives have a fitted effect of over 35% in size)
In short: as §2

Structure (SMILES) | parasite growth remaining, % of DMSO control (lower = more inhibition) [1] | cell viability, % of control (lower = more cytotoxic) [2] | viability (% of control) [3] | Potency [4] | Potency [5] | Potency [6] | Potency [7] | IC50 (viability decrease) [8] | Potency [9] | parasite growth, % of DMSO control [10] | parasite growth, % of control (lower = inhibition) [11] | growth, % of control [12] | Potency [13] | activity, percent of control [14] | remaining proliferation (% of control), lower = more inhibition [15] | outcome [16] | outcome [17] | Potency [18]
COc1ccc2c(c1)CC[C@H]1[C@@H]2CC[C@]2(C)[C@@H](NCCCCCCN3C(=O)C=CC3=O)CC[C@H]12 | 95.3% | 154% | 43% | inactive | inactive | 16.6 µM (active) | inactive | 20.9 µM (active) | inactive |  |  |  |  |  |  |  |  | 
Cc1ccc(C2=Nc3ccc(Cl)cc3OC2)cc1 | 94.3% | 73.9% | 85% | inactive | inactive | 4.69 µM (active) | 16.6 µM (active) |  |  | 30.3% | 26.5% | 55.7% |  |  |  |  |  | 
CON(C)C(=O)N1N=C(c2cc(F)ccc2F)S[C@]1(CCCN)c1ccccc1 |  | 16.8% | 7.01% | inactive | inactive | inactive | inactive |  |  | 13.1% | 18.3% | 8.3% | inactive |  |  |  |  | 
CN1[C@H]2CC[C@H]1CC(OC(=O)c1c[nH]c3ccccc13)C2 (some centres not stated) | 26.8% | 99% | 111% | inactive | inactive | 18.7 µM (active) | 4.18 µM (active) |  |  | 53% |  | 22% | 3.32 µM (active) |  |  |  |  | 
CO[C@H]1O[C@@H]2O[C@@]3(C)CC[C@@H]4[C@@H](C)CC[C@@H]([C@H]1C)[C@@]24OO3 | 7.38% | 62.1% | 31.3% | inactive | inactive | 4.69 µM (active) | 5.9 µM (active) |  |  | 20.7% |  | 46% |  |  |  |  |  | 
CCC=CC[C@H]1C(=O)CC[C@@H]1CC(=O)OC | 109% | 137% | 107% | inactive | inactive | 16.6 µM (active) | inactive | inactive |  | 62.5% | 86.4% | 79.8% |  | 93.1% | 113% |  |  | 
CCNC(=O)CCCC=CC[C@@H]1[C@H](C=CC(O)CCc2ccccc2)[C@@H](O)C[C@@H]1O (some centres not stated) | 127% | 108% | 21% | inactive |  | inactive | 23.5 µM (active) |  |  | 63.1% | 60.3% | 74.9% | inactive |  |  |  |  | 
COc1ccnc(CS(=O)c2nc3ccc(OC(F)F)cc3[nH]2)c1OC (configuration not stated) | 95.8% | 282% | 108% | inactive |  | inactive | inactive |  |  | 58.5% | 99% | 91% | inactive |  |  | inactive | inactive | 
O=C(O)CCNc1cc(N2CCc3ccccc3CC2)nc(-c2ccccn2)n1 | 48.3% | 158% | 91.6% | inactive |  | 26.4 µM (active) |  |  |  | 19.7% |  | 5.23% |  |  |  |  |  | 26.4 µM (active)
COc1c(C)c2c(c(O)c1CC=C(C)CCC(=O)OCCN1CCOCC1)C(=O)OC2 | 18.6% | 164% | 13.5% | inactive |  | 1.48 µM (active) |  |  |  | 16.6% | 15.1% | 9.76% | 1.32 µM (active) |  |  | inactive | inactive | 
N#CC(=C1Nc2ccccc2S1)c1ccnc(OCc2ccc(CN3CCOCC3)cc2)n1 | 57.9% | 5.77% | 2.57% | inactive |  |  | 5.26 µM (active) |  |  | 14.1% | 35.2% | 10.8% | 7.43 µM (active) |  |  |  |  | 7.43 µM (active)
CCN1CCC(n2cc(CNc3cc(Cl)c4ncc(C#N)c(Nc5ccc(F)c(Cl)c5)c4c3)nn2)CC1 | 12.5% | 35.5% | 36.8% | 18.7 µM (active) |  | 18.7 µM (active) | 20.9 µM (active) |  |  | 12.9% | 12.3% | 7.52% | 18.7 µM (active) |  |  |  |  | 
CN1c2ccccc2C(=O)N2CCc3c([nH]c4ccccc34)C21 (configuration not stated) | 103% | 54.1% | 97% | inactive |  | 23.5 µM (active) | inactive |  |  | 94.3% | 90.2% | 55% | 14.8 µM (active) |  |  |  |  | 
